# In PubChem BioAssay AID463173 (ICCB-Longwood Screening Facility, Harvard Medical School, 2010):
# In all, about 52,000 compounds went through this assay and about 4,300 (8.3%) were called active. What follows is part of a selection rich in actives, with near analogues and random picks from the rest. Values without a mark were called inactive. Cut-off read from the data, not from the text of the source: active = survival mostly below about 52% (no sharp cut-off); inactive = mostly above about 56%.
# System: DeltatarO mutant
# Assay: growth inhibition of S. aureus wild type versus tarO mutant, primary screen, teichoic acid synthesis inhibitors, RN4220, OD600 (AID 463173)
# Conditions: OD600, 18 h, stronger effect = lower value, screened at 18.75 µg/mL (by protocol)
row,SMILES,survival
1,COc1ccc(OCCCn2c(C3CC(=O)N(c4ccc(F)cc4)C3)nc3ccccc32)cc1 (stereo unspecified),66%
2,CCCCN(C)CCNC(=O)c1ccc2c(=O)n(CCc3ccccc3)c(=O)[nH]c2c1,77%
3,CCc1ccc(-c2nc(CN3CCCC(C(=O)N4CCN(c5cc(Cl)ccc5C)CC4)C3)c(C)o2)cc1 (stereo unspecified),70%
4,CNS(=O)(=O)c1cn(CC(=O)N2CCN(c3ccc(OC)cc3)CC2)cc1S(=O)(=O)NC,69%
5,Cc1oc2ncn(C)c(=O)c2c1C(=O)N1CCN(c2ccc(Cl)cc2)CC1,61%
6,O=C(NCc1ccco1)C(c1ccco1)N(C(=O)Cn1nnc2ccccc21)c1ccccc1 (stereo unspecified),65%
7,CCOc1cc(C(=O)N(Cc2nc(-c3ccc(C)cc3)no2)C(C)C)cc(OCC)c1OCC,50% (active)
8,CCCCC(CC)CNC(=O)C1CCC(CNS(=O)(=O)c2cccc3nsnc23)CC1 (stereo unspecified),65%
9,CCn1c(=O)cc(SCC(=O)NCc2ccc(C)cc2)c2ccccc21,84%
10,CCSc1nc2n(n1)C(c1ccc(C(=O)O)cc1)C(C(=O)Nc1ccccc1C)=C(C)N2 (stereo unspecified),84%
11,COc1ccc(CCNC(=O)CSCc2nc(-c3cccc(C)c3)oc2C)cc1OC,66%
12,Cc1ccc(CCNC(=O)CCCn2c(=O)c3cccn3c3ccc(F)cc32)cc1,33% (active)
13,O=C(Nc1cccc(F)c1)/C(=C\c1cccs1)NC(=O)c1cccs1,79%
14,COc1ccc(OC)c(CCNc2nc3ccccc3c3nc(-c4cccnc4)nn23)c1,112%
15,COc1ccc(C(C)=O)cc1CSc1nc(NCc2ccccc2)c2ccccc2n1,89%
16,COc1cccc(CNC(=O)CSc2c3c(nc4ccc(Cl)cc24)CCCC3)c1OC,62%
17,Cc1ccc(N2CC(NC(=O)c3cccc(Cl)c3)CC2=O)cc1C (stereo unspecified),75%
18,CCN(c1ccccc1)S(=O)(=O)c1ccc2[nH]cc(C(=O)NC3CCCCC3)c(=O)c2c1,82%
19,Cc1ccc(CNC(=O)c2ccc(-c3nc(CS(=O)c4ccccc4)c(C)o3)cc2)cc1 (stereo unspecified),88%
20,CCOc1ccc(-c2cc(C(=O)NCc3ccccc3)c3c(-c4ccc(CC)cc4)[nH]nc3n2)cc1,47% (active)
21,Cc1cccc(N2CCN(C(=O)C3CCCN(S(=O)(=O)c4ccc5c(c4)oc(=O)n5C)C3)CC2)c1C (stereo unspecified),84%
22,Cc1cc(C(=O)NCC(=O)O)c(C)o1,76%
23,CC(Oc1ccccc1)C(=O)Nc1nc2ccc(S(N)(=O)=O)cc2s1 (stereo unspecified),102%
24,O=C1COc2ccccc2N1Cc1c(F)cccc1Cl,79%

row,SMILES,survival
1,CC(C)(C)c1ccc(C(=O)Nc2onc3c2CCCC3)cc1,56%
2,Cc1ccccc1NC(=O)c1ccc(NC(=O)N2CCSc3ncccc32)cc1,-2% (active)
3,COc1ccc(Cl)cc1C(=O)Nc1ccc2nc(Nc3cccc(Cl)c3)cc(C)c2c1,93%
4,O=C(CCn1c(=O)c2cccn2c2cccnc21)N1CCN(c2ccc(F)cc2)CC1,88%
5,CN(CCCN1C(=O)c2ccccc2C1=O)CCCN1C(=O)c2ccccc2C1=O,93%
6,CCOc1ccc(NC(=O)CC2C(=O)N(c3ccccc3)C(=O)N2Cc2cccc(OC)c2)cc1 (stereo unspecified),102%
7,Cc1ccc(S(=O)(=O)N(CC(O)Cn2c3ccccc3c3ccccc32)c2cccc(C(N)=O)c2)cc1 (stereo unspecified),38% (active)
8,OC(CNCc1ccccn1)COc1ccc(OCC(O)CNCc2ccccn2)cc1 (stereo unspecified),96%
9,Cc1ccc(-c2nc3sccn3c2Nc2ccccc2C)cc1,48%
10,Cc1cc(C)cc(NC(=O)NCc2noc3ccccc23)c1,52%
11,COC(=O)c1sccc1S(=O)(=O)N(CC(=O)Nc1cccc(C)c1C)c1ccc(C)c(C)c1,89%
12,CCOC(=O)C1=C(CN2CCN(c3cccc(OC)c3)CC2)NC(=O)NC1c1ccc(OC)cc1 (stereo unspecified),88%
13,CCOC(=O)c1c(C)[nH]c(C)c1S(=O)(=O)N1CCC(C(=O)Nc2ccc(C)c(N(C)C)c2)CC1,84%
14,CCOC(=O)c1[nH]c(C)c(CCC(=O)Nc2ccccc2C(=O)OC)c1C,77%
15,O=S(=O)(NCC(c1ccco1)N1CCOCC1)c1ccc(Cl)cc1 (stereo unspecified),86%
16,COC(=O)c1ccccc1NC(=O)CCCn1c(C)c2cnn(-c3ccccc3)c(=O)c2c1C,90%
17,COc1ccc(CCNC(=O)Cn2c(=O)n(-c3ccc(C)c(C)c3)c(=O)c3c(C)c(C)sc32)cc1OC,64%
18,Cc1cccc(NC(=O)CSc2nc3ccc(NC(=O)c4ccco4)cc3s2)c1,66%
19,COc1ccc(OC)c(CNC(=O)c2ccccc2NC(=O)c2nsc3ccccc23)c1,92%
20,Cc1ccccc1NC(=O)Cn1c(SCC(=O)Nc2ccc(F)cc2)nc2ccccc21,95%
21,CC(C)c1ccc(OCC(=O)Nc2cc(-c3nc4ncccc4o3)ccc2Cl)cc1,150%
22,Nc1nc(SCC(=O)N(CCO)CCO)nc2sc3c(c12)CCCC3,110%
23,COC(=O)c1csc(N)n1,95%
24,CCc1ccc(NS(=O)(=O)c2ccc3[nH]cc(C(=O)NCc4ccc(C)cc4)c(=O)c3c2)cc1,65%

row,SMILES,survival
1,Cc1cc(C)c(NC(=O)Cn2c(=O)n(-c3cccc(C(F)(F)F)c3)c(=O)c3c(C)c(C)sc32)c(C)c1,92%
2,Cc1cccc(C)c1NC(=O)c1cc2sccc2n1Cc1ccc(F)cc1,96%
3,CCOc1ccc(C2c3c(-c4ccccc4O)n[nH]c3C(=O)N2Cc2ccncc2)cc1 (stereo unspecified),68%
4,CCOc1ccc(NC(=O)CCS(=O)(=O)c2ccc3c(c2)n(C)c(=O)c(=O)n3C)cc1,87%
5,Cc1ccc(-n2c(=O)c3ccccc3n(CC(=O)Nc3cccc(C(F)(F)F)c3)c2=O)cc1,63%
6,COC(=O)c1cn(C(C)C(=O)NCc2ccco2)c2ccccc12 (stereo unspecified),91%
7,CCN(CC)c1cc(C)nc2nc(-c3ccc(C)cc3)nn12,43% (active)
8,CCN(C(=O)c1cc2cc3ccc(OC)cc3nc2o1)c1cccc(C)c1,6% (active)
9,CN(c1ccc(Cl)cc1)S(=O)(=O)c1nnc(NC(=O)C2CCCCC2)s1,106%
10,Cc1ccc(NC(=O)c2ccc(CN3CC(=O)N4CCCCC4C3=O)cc2)cc1 (stereo unspecified),-5% (active)
11,CC1=CCC2(CO)COC(c3ccccc3O)C1C2 (stereo unspecified),90%
12,Cc1ccc(C(Nc2ccccn2)c2ccc3cccnc3c2O)cc1 (stereo unspecified),1% (active)
13,Cc1ccc(CN2CCSc3ccc(C(=O)N4CCN(c5cccc(C)c5C)CC4)cc32)cc1,27% (active)
14,CC(C(=O)O)N1CCCCC1 (stereo unspecified),79%
15,Cc1ccc(S(=O)(=O)c2cn(C)c3cc(N4CCCC4)c(F)cc3c2=O)c(C)c1,67%
16,O=C(CSc1nc(=O)n(CCN2CCOCC2)c2c1CCC2)Nc1ccc(F)cc1F,124%
17,COc1ccc(S(=O)(=O)NCCc2nnc3ccc(SCC(=O)Nc4cc(C)cc(C)c4)nn23)cc1,63% (active)
18,COc1ccccc1CNC(=O)c1ccc2c(c1)N(Cc1ccc(C)cc1)CCS2,83%
19,Cc1ccc(NC(=O)c2nc(S(C)(=O)=O)ncc2N(Cc2cccc(F)c2)Cc2ccco2)cc1C,45%
20,CCCCN(C)CC(O)Cn1cc(/C=C/C(=O)c2ccc(Br)cc2)c2ccccc21 (stereo unspecified),0% (active)
21,Cc1cccc(C(=O)NNc2ncnc3c2cnn3-c2ccc(C)cc2C)c1,106%
22,Cc1cccc(OCC(=O)N(Cc2ccc(N(C)C)cc2)Cc2ccco2)c1C,42% (active)
23,COC(=O)c1sccc1S(=O)(=O)N(CC(=O)NCc1ccccc1)c1ccc(C)cc1,95%
24,Cc1cccc(NC(=O)Cn2cc(C(=O)c3ccco3)c3ccccc32)c1C,55%

row,SMILES,survival
1,CCc1ccc(-n2nc(CO)c(C(=O)NCc3cccnc3)n2)cc1,51%
2,COCCNC(=O)c1cc(-c2cccc(Cl)c2)on1,134%
3,COc1cc(C2CC(=O)c3c([nH]c(C(=O)OC4CCCC4)c3C)C2)cc(OC)c1OC (stereo unspecified),51% (active)
4,CCOC(=O)N1CCC(NC(=O)c2cnn(-c3ccc(C)cc3C)c2C2CCN(C(=O)OC(C)(C)C)CC2)CC1,124%
5,Cc1cccc(-n2c(SCC(=O)Nc3ccc(C)c(C)c3)nc3n[nH]c(C)c3c2=N)c1,87%
6,O=C(Nc1ccc2nc(SCC(=O)N3CCOCC3)sc2c1)c1cccc(Br)c1,29% (active)
7,COc1cc(C2CC(=O)N(Cc3cccc(F)c3)c3ccccc3S2)cc(OC)c1OC (stereo unspecified),103%
8,CCOC(=O)c1c(-c2ccc(C)cc2)csc1NC(=O)c1cc(=O)c2cc(Cl)ccc2o1,116%
9,Cc1ccc(-n2c3nc(=O)n(C)c(=O)c-3cc3ccccc32)c(C)c1,99%
10,CCOC(=O)c1c(NC(=O)CCCOc2ccccc2C)sc2c1CCC(C)C2 (stereo unspecified),16% (active)
11,CNC(=O)C1CCC(Cn2c(=O)[nH]c3ccsc3c2=O)CC1 (stereo unspecified),99%
12,CN(c1ccccc1)S(=O)(=O)c1nnc(NC(=O)c2ccccc2)s1,32% (active)
13,Cc1cccc(C)c1OCCCCn1c(C2CC(=O)N(c3ccc(F)cc3)C2)nc2ccccc21 (stereo unspecified),77%
14,Nc1nc(CSc2ccccn2)nc(Nc2ccccc2)n1,97%
15,Cc1ccc(NS(=O)(=O)c2ccc3c(c2)NC(=O)CCS3)c(Br)c1,-1% (active)
16,COc1ccc2c(c1)c(=O)c(C(=O)c1ccc(C)c(C)c1)cn2CC(=O)Nc1ccc2c(c1)OCCO2,76%
17,COC(=O)CSc1nnc(C2CCCCC2)n1Cc1ccccc1,116%
18,O=C(CSc1ncc(-c2ccccc2)[nH]1)Nc1ccc(Cl)cc1,36% (active)
19,CCOc1cccc2cc(-c3nc4sc5c(c4c(=O)[nH]3)CCC(C(C)(C)C)C5)c(=O)oc12 (stereo unspecified),79%
20,CCN1CCN(c2cc(C)c3cc(NC(=O)c4ccccc4F)ccc3n2)CC1,43% (active)
21,CCN(CCCNC(=O)CN1N=C(c2ccc(OC)cc2)CCC1=O)c1cccc(C)c1,123%
22,Cc1cc(C)cc(NC(=O)Cn2c(C(F)(F)F)nc3ccccc32)c1,67% (active)
23,CN1CCN(CC(=O)NCCc2ccc(F)cc2)CC1,83%
24,CC(C)c1ccc2occ(CC(=O)N(Cc3ccc(F)cc3)C3CCS(=O)(=O)C3)c2c1 (stereo unspecified),61%
